# Laboratory results taken from publication doi:10.1101/2024.03.05.583629.
# Columns and labels:
# [1] = biological target: pT7_6His-AlfaTag-HOXD13 (human, UniProt P35453 263-343); test: PADIT-seq; conditions: dsDNA, one strand shown
# [2] = biological target: pT7_6His-AlfaTag-ZIF268 (human, UniProt P18146 335-423); test: PADIT-seq; conditions: dsDNA, one strand shown
# pT7_6His-AlfaTag-HOXD13, sequence (P35453 263-343): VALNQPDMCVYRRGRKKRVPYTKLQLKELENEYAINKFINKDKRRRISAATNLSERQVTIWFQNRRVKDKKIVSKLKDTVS
sequence,measurement,setting,value
CTCGAGGATATCAAGATCTGGCCTCGGCCGTTGGGCGGGAACCTCTAGCTAGCCGACTCACTATAGGGATAATCGCCCTGAGCAAAGACC,binding signal,[1],-0.921 ± 0.107 log2FC
same,binding signal,[2],0.0419 ± 0.0862 log2FC
CTCGAGGATATCAAGATCTGGCCTCGGCATCCCACGCGGAACCTCTAGCTAGCCGACTCACTATAGGGATAATCGCCCTGAGCAAAGACC,binding signal,[1],-0.991 ± 0.113 log2FC
same,binding signal,[2],0.41 ± 0.087 log2FC
CTCGAGGATATCAAGATCTGGCCTCGGCACAGTAAAAGGAACCTCTAGCTAGCCGACTCACTATAGGGATAATCGCCCTGAGCAAAGACC,binding signal,[1],1.94 ± 0.076 log2FC
same,binding signal,[2],0.04 ± 0.0816 log2FC
CTCGAGGATATCAAGATCTGGCCTCGGCGTCATAAAAGGAACCTCTAGCTAGCCGACTCACTATAGGGATAATCGCCCTGAGCAAAGACC,binding signal,[1],2.72 ± 0.0783 log2FC
same,binding signal,[2],0.00486 ± 0.0824 log2FC
